Records with an inconclusive call do not appear. The source made the active and inactive calls. The calls were made as follows, unless noted: active = hit-call score of the fitted dose curve at least 0.9, where 1 is the maximum; inactive = score below 0.9.
How the values were obtained:
[1] = ATG_DR4_LXR_CIS: Attagene CIS-FACTORIAL HepG2 Assay for human Liver X Receptor (LXR), DR4 submotif (AID 2282929); details: HepG2 Attagene DR4 cis-reporter, mRNA transcription; actives raise or lower the signal
In short: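 Measures endogenous transcription factor activity via a DR4-driven reporter transcript in human HepG2 cells. Compounds incubated 24 h; mRNA quantified by RT-PCR and capillary electrophoresis, analysed as gain or loss of signal versus DMSO.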

[2] = target: Hepatocyte nuclear factor 3-beta (Homo sapiens) (UniProt Q9Y261); assay: ATG_FoxA2_CIS: Attagene CIS-FACTORIAL HepG2 Assay for human Forkhead box A2 (FOXA2) (AID 2282942); details: HepG2 cis-reporter transcription factor activity, 24 h; actives raise or lower the signal
In short: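 In transiently transfected human HepG2 cells, promoter-driven reporter mRNA levels after 24 h chemical exposure are determined via RT-PCR with capillary electrophoresis. DMSO serves as baseline for bidirectional fitting.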

[3] = target: Hypoxia-inducible factor 1-alpha (Homo sapiens) (UniProt Q16665); assay: ATG_HIF1a_CIS: Attagene CIS-FACTORIAL HepG2 Assay for human Hypoxia Inducible Factor 1 (HIF1A) (AID 2282951); details: HepG2 Attagene cis-factorial HIF1a reporter transcription; actives raise or lower the signal
In short: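 In this multiplexed cell assay, HepG2 cells bearing transfected cis reporters are dosed for 24 h and reporter mRNA is read by RT-PCR plus capillary electrophoresis; signal increases and decreases are both scored against DMSO.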

[4] = target: Heat shock factor protein 1 (Homo sapiens) (UniProt Q00613); assay: ATG_HSE_CIS: Attagene CIS-FACTORIAL HepG2 Assay for human Heat Shock Transcription Factor 1 (HSE) (AID 2282953); details: HepG2 HSE cis-reporter, Attagene RNA transcription; actives raise or lower the signal
In short: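 Endogenous transcription factor activity in transiently transfected HepG2, read as reporter mRNA by RT-PCR with fluorescent capillary electrophoresis after 24 h. Gain or loss of signal fitted versus DMSO baseline.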

[5] = ATG_RORE_CIS: Attagene CIS-FACTORIAL HepG2 Assay for human RAR-related Orphan Receptor Element (RORE) (AID 2282959); details: HepG2 Attagene cis-factorial RORE reporter, mRNA; actives raise or lower the signal
In short: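 Fluorescence intensity of reporter-specific cDNA fragments, separated by capillary electrophoresis, gives the signal. Source: HepG2 liver cells transiently transfected with cis-element reporters and exposed 24 h; DMSO-normalized bidirectional fit.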

[6] = target: Signal transducer and activator of transcription 3 (Homo sapiens) (UniProt P40763); assay: ATG_STAT3_CIS: Attagene CIS-FACTORIAL HepG2 Assay for human Signal Transducer and Activator of Transcription 3 (STAT3) (AID 2282963); details: HepG2, Attagene cis-factorial STAT3 reporter transcription; actives raise or lower the signal
In short: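 HepG2, MRTU-transfected, 24 h dosing. RNA → RT → PCR → FAM label → HpaI → CE. Bidirectional fit vs DMSO.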

[7] = ATG_TCF_b_cat_CIS: Attagene CIS-FACTORIAL HepG2 Assay for human T-Cell-Factor with beta-catenin (TCF/b-cat) (AID 2282965); details: HepG2 TCF/beta-catenin cis-reporter transcription, actives raise or lower the signal
In short: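 In this cis-format system, transfected HepG2 cells report endogenous transcription factor activity. Readout after 24 h exposure is reporter transcript abundance from RT-PCR and capillary electrophoresis, analysed for gain or loss of signal versus DMSO.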

[8] = ATG_TAL_CIS: Attagene CIS-FACTORIAL HepG2 Assay for human TAL Basal Promoter (AID 2282966); details: HepG2 Attagene cis-factorial TAL promoter reporter; actives raise or lower the signal;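 also: background control endpoint measuring basal TAL promoter reporter mRNA not a specific factor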
In short: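 After 24 hours of chemical exposure, transfected HepG2 cells yielded RNA that was converted to 6-FAM-labelled, HpaI-digested reporter fragments for capillary electrophoresis. Values derive from bidirectional fitting against DMSO controls.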

[9] = ATG_TGFb_CIS: Attagene CIS-FACTORIAL HepG2 Assay for human Transforming Growth Factor (TGF) (AID 2282967); details: HepG2 Attagene CIS TGFb reporter, mRNA transcription; actives raise or lower the signal
In short: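 Endogenous TGFB1-linked transcription factor activity read as reporter mRNA via RT-PCR and capillary electrophoresis, 24 h after dosing transiently transfected HepG2 cells. Gain or loss of signal fitted relative to DMSO.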

[10] = ATG_VDRE_CIS: Attagene CIS-FACTORIAL HepG2 Assay for human Vitamin D Receptor Element (VDRE) (AID 2282968); details: HepG2 VDRE cis-reporter transcription, actives raise or lower the signal
In short: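 Steps: transfect HepG2 with multiple reporter transcription units; dose chemicals 24 h; isolate RNA; RT-PCR; label with 6-FAM primer extension; HpaI digest; capillary electrophoresis. Curves fitted both directions against DMSO.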

[11] = target: X-box-binding protein 1 (Homo sapiens) (UniProt P17861); assay: ATG_Xbp1_CIS: Attagene CIS-FACTORIAL HepG2 Assay for human X-box Binding Protein 1 (XBP1) (AID 2282972); details: HepG2 XBP1 cis-element reporter, Attagene multiplex; actives raise or lower the signal
In short: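 Human hepatoma HepG2, cis-element reporter system, 24 h treatment; mRNA quantified by RT-PCR/CE fluorescence; fit relative to DMSO.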

[12] = target: Transcriptional activator Myb (Homo sapiens) (UniProt P10242); assay: ATG_Myb_CIS: Attagene CIS-FACTORIAL HepG2 Assay for human Myeloblastosis (Myb) Proto-Oncogene Transcription Factor (AID 2282986); details: HepG2 Attagene CIS-FACTORIAL Myb reporter transcription; actives raise or lower the signal
In short: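 Fluorescence signals from capillary electrophoresis of RT-PCR-amplified reporter cDNA give the read-out. Cells: HepG2 transfected with multiple cis-regulated reporter units. Exposure lasts 24 hours; DMSO defines baseline for gain or loss of signal.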

[13] = target: Nuclear respiratory factor 1 (Homo sapiens) (UniProt Q16656); assay: ATG_NRF1_CIS: Attagene CIS-FACTORIAL HepG2 Assay for human Nuclear Respiratory Factor 1 (NRF1) Orphan Gene (AID 2282987); details: HepG2 NRF1 cis-element reporter, Attagene multiplex; actives raise or lower the signal
In short: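 Transcriptional reporter readout, one component of a 52-endpoint multiplexed HepG2 panel. Exposure 24 h; mRNA detected via RT-PCR and fluorescent capillary electrophoresis; fitting in both directions against DMSO.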

[14] = target: Myc proto-oncogene protein (Homo sapiens) (UniProt P01106); assay: ATG_Myc_CIS: Attagene CIS-FACTORIAL HepG2 Assay for human Myelocytomatosis (Myc) Proto-Oncogene Transcription Factor (AID 2282990); details: HepG2, Attagene cis-reporter transcription factor activity; actives raise or lower the signal
In short: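 DMSO-normalised, bidirectionally fitted reporter mRNA signal. HepG2 cells transfected with cis reporter constructs, treated 24 h; transcripts detected by RT-PCR, 6-FAM primer extension and CE.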

[15] = ATG_NRF2_ARE_CIS: Attagene CIS-FACTORIAL HepG2 Assay for human Nuclear Factor Erythroid 2 Related Factor 2 (NFR2) response to Antioxidant Response Elements (ARE) (AID 2282992); details: HepG2 Attagene ARE/NRF2 reporter, transcription factor activity; actives raise or lower the signal
In short: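 Fluorescence intensity of reporter-specific cDNA fragments, separated by capillary electrophoresis, reflects mRNA induction in transfected HepG2 cells at 24 h. Activity is fitted bidirectionally, DMSO serving as baseline.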

[16] = ATG_Oct_MLP_CIS: Attagene CIS-FACTORIAL HepG2 Assay for human Octamer-Binding Transcription Factor (Oct) (AID 2282993); details: HepG2 Attagene cis-factorial Oct reporter, mRNA; actives raise or lower the signal
In short: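 Readout is reporter transcript level from RT-PCR with fluorescent primer extension and capillary electrophoresis, fitted in both directions against DMSO. Transfected HepG2 reporter units report endogenous factor activity after 24 h dosing.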

[17] = target: Cellular tumor antigen p53 (Homo sapiens) (UniProt P04637); assay: ATG_p53_CIS: Attagene CIS-FACTORIAL HepG2 Assay for human p53 Transcription Factor (AID 2282994); details: HepG2 p53 cis-element reporter, Attagene mRNA; actives raise or lower the signal
In short: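 Transiently transfected HepG2 (multiple cis reporter transcription units); exposure 24 h; reporter RNA via RT-PCR, 6-FAM extension, 2 h HpaI digest at 37 C, CE detection; DMSO baseline.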

[18] = ATG_XTT_Cytotoxicity: Cytotoxicity Assessment in the Attagene TRANS-FACTORIAL HepG2 Assay (AID 2283584; active = hit-call score of the fitted dose curve at least 0.9, where 1 is the maximum)
In short: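 Cells: human HepG2, transiently transfected with MRTU reporter constructs. Exposure 24 h. Readout: XTT, cell number. Baseline/neg ctrl DMSO; loss-of-signal scored.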

[19] = ATG_AP_1_CIS: Attagene CIS-FACTORIAL HepG2 Assay for human Activator Protein 1 (AP-1) (AID 2282931); details: HepG2 Attagene cis-factorial AP-1 reporter mRNA; actives raise or lower the signal
In short: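 Bidirectional concentration-response fitting against DMSO controls. Underlying signal: reporter mRNA from cis-promoter constructs in transiently transfected HepG2, measured after 24 h by RT-PCR and capillary electrophoresis.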

[20] = target: Nuclear receptor subfamily 1 group I member 2 (Homo sapiens) (UniProt O75469); assay: ATG_PXR_TRANS: Attagene TRANS-FACTORIAL HepG2 Assay for human Pregnane X Receptor (PXR) (AID 2283008; active = hit-call score of the fitted dose curve at least 0.9, where 1 is the maximum)
In short: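 Transient HepG2 transfectants carrying multiplexed reporter transcription units; PXR activity read through a Gal4 chimera. 24 h exposure. RT-PCR/CE fluorescence; upward curve fit referenced to DMSO.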

Measured: outcome

Hypoxia-inducible factor 1-alpha (Homo sapiens), sequence (Q16665 whole entry, looked up): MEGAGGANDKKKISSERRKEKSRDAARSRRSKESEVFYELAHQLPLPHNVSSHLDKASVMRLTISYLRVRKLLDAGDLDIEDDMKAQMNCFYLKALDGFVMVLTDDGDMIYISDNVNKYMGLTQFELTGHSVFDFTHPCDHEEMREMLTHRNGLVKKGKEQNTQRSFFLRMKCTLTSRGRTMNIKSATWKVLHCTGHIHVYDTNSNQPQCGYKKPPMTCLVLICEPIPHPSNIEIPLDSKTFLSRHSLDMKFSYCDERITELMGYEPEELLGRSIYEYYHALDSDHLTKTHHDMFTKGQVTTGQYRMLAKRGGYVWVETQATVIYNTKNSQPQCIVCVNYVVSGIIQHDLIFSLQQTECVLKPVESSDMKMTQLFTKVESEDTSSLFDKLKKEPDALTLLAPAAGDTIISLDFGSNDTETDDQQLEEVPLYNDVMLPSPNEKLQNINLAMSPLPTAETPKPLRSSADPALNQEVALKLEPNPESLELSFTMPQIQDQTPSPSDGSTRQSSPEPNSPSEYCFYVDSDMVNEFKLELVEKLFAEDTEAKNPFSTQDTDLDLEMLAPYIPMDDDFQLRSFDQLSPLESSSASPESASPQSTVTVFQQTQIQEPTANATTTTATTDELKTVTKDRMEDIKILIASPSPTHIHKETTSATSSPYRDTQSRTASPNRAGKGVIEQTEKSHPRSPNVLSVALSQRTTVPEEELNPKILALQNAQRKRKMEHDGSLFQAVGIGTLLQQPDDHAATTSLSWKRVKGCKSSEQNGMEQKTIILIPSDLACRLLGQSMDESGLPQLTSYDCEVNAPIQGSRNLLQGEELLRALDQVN
X-box-binding protein 1 (Homo sapiens), sequence (P17861 whole entry, looked up): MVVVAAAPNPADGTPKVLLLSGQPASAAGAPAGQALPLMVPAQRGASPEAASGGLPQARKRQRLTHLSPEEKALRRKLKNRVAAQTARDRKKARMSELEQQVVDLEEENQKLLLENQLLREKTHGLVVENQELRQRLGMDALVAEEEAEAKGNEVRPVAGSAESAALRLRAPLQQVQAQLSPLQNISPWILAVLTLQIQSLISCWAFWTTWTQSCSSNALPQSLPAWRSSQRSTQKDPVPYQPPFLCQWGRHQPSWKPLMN
Myc proto-oncogene protein (Homo sapiens), sequence (P01106 whole entry, looked up): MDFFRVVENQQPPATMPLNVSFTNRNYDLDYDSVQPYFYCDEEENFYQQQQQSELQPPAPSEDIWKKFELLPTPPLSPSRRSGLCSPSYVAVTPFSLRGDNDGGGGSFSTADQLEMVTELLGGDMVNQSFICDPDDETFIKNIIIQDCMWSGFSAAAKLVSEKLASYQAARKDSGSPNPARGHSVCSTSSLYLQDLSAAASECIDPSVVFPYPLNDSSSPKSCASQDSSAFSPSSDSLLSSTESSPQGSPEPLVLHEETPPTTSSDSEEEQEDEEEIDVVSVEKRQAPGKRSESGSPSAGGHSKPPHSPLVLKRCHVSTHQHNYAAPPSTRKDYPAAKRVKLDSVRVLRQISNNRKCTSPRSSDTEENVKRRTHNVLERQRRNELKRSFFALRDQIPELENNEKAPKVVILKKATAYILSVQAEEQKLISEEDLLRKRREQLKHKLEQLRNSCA
Hepatocyte nuclear factor 3-beta (Homo sapiens), sequence (Q9Y261 whole entry, looked up): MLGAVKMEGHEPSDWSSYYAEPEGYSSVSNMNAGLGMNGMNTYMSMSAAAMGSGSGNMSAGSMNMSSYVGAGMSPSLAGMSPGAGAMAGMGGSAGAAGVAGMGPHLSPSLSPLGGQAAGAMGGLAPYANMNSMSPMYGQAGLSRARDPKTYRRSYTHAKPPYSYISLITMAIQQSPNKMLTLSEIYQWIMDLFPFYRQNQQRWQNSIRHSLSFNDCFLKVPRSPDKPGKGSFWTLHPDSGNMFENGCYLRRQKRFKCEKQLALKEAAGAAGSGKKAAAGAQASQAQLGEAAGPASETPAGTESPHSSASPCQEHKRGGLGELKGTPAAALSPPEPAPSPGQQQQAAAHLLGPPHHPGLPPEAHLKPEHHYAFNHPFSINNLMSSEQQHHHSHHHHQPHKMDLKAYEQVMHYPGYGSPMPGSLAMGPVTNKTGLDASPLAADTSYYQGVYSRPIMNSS
Nuclear respiratory factor 1 (Homo sapiens), sequence (Q16656 whole entry, looked up): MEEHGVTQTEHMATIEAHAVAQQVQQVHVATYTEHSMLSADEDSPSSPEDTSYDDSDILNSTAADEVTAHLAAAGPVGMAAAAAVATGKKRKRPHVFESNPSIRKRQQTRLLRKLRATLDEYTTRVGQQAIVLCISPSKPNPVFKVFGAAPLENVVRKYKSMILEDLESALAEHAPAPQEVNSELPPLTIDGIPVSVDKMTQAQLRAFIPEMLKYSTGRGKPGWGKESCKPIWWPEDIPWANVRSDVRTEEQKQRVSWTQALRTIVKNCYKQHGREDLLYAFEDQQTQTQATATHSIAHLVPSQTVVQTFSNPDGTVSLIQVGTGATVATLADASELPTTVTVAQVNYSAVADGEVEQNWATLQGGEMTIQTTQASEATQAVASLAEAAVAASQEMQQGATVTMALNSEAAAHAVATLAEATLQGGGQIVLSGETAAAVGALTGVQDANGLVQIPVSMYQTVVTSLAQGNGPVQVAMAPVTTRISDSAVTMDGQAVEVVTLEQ
Signal transducer and activator of transcription 3 (Homo sapiens), sequence (P40763 whole entry, looked up): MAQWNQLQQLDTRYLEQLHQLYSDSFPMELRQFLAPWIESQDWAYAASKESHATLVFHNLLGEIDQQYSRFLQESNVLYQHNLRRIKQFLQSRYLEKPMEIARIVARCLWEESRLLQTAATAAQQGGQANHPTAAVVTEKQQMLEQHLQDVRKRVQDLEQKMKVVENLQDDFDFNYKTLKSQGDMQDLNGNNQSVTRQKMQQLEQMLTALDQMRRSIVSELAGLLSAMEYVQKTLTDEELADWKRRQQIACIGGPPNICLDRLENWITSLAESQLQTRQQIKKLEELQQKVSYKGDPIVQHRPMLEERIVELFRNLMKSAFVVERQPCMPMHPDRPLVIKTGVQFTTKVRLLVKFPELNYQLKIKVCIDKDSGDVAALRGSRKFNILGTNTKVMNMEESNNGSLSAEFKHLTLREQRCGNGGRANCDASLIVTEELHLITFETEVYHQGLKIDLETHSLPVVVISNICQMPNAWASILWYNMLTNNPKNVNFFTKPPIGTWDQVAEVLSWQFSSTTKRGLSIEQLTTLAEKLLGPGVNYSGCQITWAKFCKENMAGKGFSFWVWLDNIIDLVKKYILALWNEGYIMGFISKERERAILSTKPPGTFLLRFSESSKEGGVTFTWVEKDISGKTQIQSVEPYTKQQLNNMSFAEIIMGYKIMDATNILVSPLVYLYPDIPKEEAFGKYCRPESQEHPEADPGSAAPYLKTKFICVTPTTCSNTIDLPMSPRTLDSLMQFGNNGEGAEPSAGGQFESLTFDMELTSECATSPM
Transcriptional activator Myb (Homo sapiens), sequence (P10242 whole entry, looked up): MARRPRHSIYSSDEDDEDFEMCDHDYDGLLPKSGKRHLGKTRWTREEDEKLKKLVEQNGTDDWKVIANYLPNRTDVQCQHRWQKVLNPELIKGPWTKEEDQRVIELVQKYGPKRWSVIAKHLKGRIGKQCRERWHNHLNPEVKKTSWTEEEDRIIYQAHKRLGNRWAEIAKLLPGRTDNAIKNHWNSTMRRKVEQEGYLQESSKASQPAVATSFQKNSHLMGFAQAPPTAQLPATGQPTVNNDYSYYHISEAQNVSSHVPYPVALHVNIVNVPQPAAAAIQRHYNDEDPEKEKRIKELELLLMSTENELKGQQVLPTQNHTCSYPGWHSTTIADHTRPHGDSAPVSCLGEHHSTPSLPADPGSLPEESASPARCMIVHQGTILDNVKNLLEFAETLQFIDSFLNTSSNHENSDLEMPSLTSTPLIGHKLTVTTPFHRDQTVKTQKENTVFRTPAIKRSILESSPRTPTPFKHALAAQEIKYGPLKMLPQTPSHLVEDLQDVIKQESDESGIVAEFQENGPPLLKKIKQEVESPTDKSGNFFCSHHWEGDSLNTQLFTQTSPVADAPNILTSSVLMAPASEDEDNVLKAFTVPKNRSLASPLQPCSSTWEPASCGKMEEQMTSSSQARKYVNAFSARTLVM
Nuclear receptor subfamily 1 group I member 2 (Homo sapiens), sequence (O75469 whole entry, looked up, the tested form may be a part): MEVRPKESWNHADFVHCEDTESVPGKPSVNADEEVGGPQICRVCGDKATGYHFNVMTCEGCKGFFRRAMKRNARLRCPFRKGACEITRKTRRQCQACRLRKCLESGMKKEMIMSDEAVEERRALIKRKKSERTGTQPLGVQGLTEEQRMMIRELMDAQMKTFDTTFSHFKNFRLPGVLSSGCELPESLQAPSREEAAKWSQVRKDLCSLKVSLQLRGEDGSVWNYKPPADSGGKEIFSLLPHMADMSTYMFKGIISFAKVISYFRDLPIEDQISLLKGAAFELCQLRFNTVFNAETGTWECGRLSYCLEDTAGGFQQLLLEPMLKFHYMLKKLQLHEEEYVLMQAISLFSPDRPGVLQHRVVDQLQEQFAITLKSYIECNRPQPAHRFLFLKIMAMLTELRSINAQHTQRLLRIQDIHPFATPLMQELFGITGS
Heat shock factor protein 1 (Homo sapiens), sequence (Q00613 whole entry, looked up): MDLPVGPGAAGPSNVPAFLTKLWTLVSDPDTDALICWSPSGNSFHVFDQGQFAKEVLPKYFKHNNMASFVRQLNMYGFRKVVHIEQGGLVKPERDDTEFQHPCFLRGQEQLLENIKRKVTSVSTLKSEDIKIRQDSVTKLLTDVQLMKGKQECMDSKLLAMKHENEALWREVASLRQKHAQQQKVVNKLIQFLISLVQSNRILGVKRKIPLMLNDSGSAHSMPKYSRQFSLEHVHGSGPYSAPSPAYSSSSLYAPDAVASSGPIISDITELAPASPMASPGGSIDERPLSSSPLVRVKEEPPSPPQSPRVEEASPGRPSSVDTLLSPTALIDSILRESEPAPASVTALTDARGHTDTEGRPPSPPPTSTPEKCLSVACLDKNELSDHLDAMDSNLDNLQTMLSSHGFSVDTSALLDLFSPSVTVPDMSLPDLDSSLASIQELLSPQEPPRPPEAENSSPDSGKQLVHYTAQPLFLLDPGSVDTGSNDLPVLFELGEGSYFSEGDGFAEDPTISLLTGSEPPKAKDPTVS

O=C(O)/C=C/C(=O)O
inactive: [1] | [2] | [3] | [4] | [5] | [6] | [7] | [8] | [9] | [10] | [11] | [12] | [13] | [14] | [15] | [16] | [17] | [18]

CCCCn1cc[n+](C)c1
inactive: [19] | [2] | [3] | [5] | [6] | [7] | [8] | [9] | [11] | [12] | [13] | [14] | [15] | [16] | [20] | [18]

CCCCNC(N)=O
inactive: [19] | [2] | [3] | [4] | [5] | [6] | [7] | [8] | [9] | [10] | [11] | [12] | [13] | [14] | [15] | [16] | [17] | [20] | [18]
